ATXN2 expr inh: inhibitors of ATXN2 expression | HEK-293 ATXN2-luciferase reporter, luminescence, 24 h | Potency, µM (doses to about 57 µM), most hits filed as inhibitors | 360,000 tested, 0.72% active; further: nearly all actives have a fitted effect of over 55% in size
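qHTS (up to 57 uM final) was run with 24 h compound exposure of reporter cells at 37 °C. Each well was multiplexed: SteadyGlo luminescence measured ATXN2-luciferase expression after a fluorogenic Gly-Phe-AFC viability readout (25 uM final).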
S2 tox: cell viability loss in ATXN counter-screen | Potency, µM (series often up to 56.7 µM), actives largely listed as cytotoxic | S2 cells (HEK-293 line with an ATXN2-luciferase reporter) viability, CellTiter-Fluor protease fluorescence, 24 h | 400,000 tested, 0.49% active; further: nearly all actives have a fitted effect of over 40% in size
IL1B secr inh: blocks inflammasome-driven IL-1 beta release; THP-1 LPS/ATP IL-1B secretion, AlphaLISA, 16 h; active compounds read low; activity change, % at 57.5 µM; 360,000 tested, 4.7% active; AID 743279; in the data active means activity change below about -50%; inconclusive means mostly about -30% to -49%
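THP-1 cells pretreated 1 hr with compounds (up to 57.5 uM final), then stimulated with LPS (250 ng/mL final) plus ATP (1.25 mM final); secreted IL-1B measured by AlphaLISA after 16 hr, decreased signal indicating inhibition.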
PINK1 modulator: PINK1 expression modulation. AID 624263. Potency, µM (series often up to 76.6 µM), most hits filed as activators. 410,000 tested, 0.2% active. PINK1 immunofluorescence, high-content cytometry, 24 h; active means well fitted activation curve with a large enough effect; inconclusive means small, poorly fitted or top-dose-only effect; cell line not stated here; further: nearly all actives have a fitted effect of over 65% in size
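A stable cell line was treated with compounds at 5 concentrations for 24 hours, with CCCP as control. PINK1 levels and mitochondrial localization were measured by immunofluorescence with mitochondrial, cell and nuclear markers after fixation, read by laser-scanning cytometry.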
SW480 rereplic: DNA re-replication induction in SW480 cells; Potency, µM (titrated, usually from 46.1 µM), hits mostly activators; SW480 DNA re-replication, Hoechst DNA content imaging, 48 h; 340,000 tested, 1.8% active; further: nearly all actives have a fitted effect of over 55% in size
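Quantitative HTS format with DMSO vehicle controls; 48 hr drug incubation at 37 C, then 40 min Hoechst staining and scanning imager measurement at 405 nm excitation.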
MCF10A rerep: DNA re-replication induction in MCF 10a cells; 350,000 tested, 2.9% active; MCF 10A DNA re-replication, Hoechst nuclear intensity, 48 h; Potency, µM (series often up to 46.1 µM), actives largely listed as activators; further: nearly all actives have a fitted effect of over 50% in size
A number is an active result; [ ] = remark or other dose. Rows were chosen to be rich in hits. Some 7.1% of all compounds tested hit in one or more screens of this group. Unless noted, the call rests on the fitted dose curve; in most records, active means well fitted curve in the direction sought with a large enough effect; inconclusive means small, poorly fitted or top-dose-only effect, or another doubt; inactive means no such curve, though single readings can be large; an effect the other way counts as inactive or inconclusive.

Screening CCOC(=O)c1cnn(-c2ccc(C(=O)Nc3cc(OC)c(OC)c(OC)c3)cc2)c1N returned ATXN2 expr inh inactive, S2 tox inactive and PINK1 modulator inactive.
For O=C(C1=C[C@@H](c2ccc(C(F)(F)F)cc2)C[C@@H](OCc2ccc(CO)cc2)O1)N1CCN(Cc2ccccc2)CC1 the results were ATXN2 expr inh inconclusive, S2 tox inconclusive, IL1B secr inh -60.1, PINK1 modulator inactive, SW480 rereplic inactive and MCF10A rerep inconclusive.
For COc1ccc(NC(=O)COC(=O)/C=C/C(=O)OCC(=O)Nc2ccc(OC)c(Cl)c2)cc1Cl the results were ATXN2 expr inh inactive, S2 tox inactive, IL1B secr inh -103, PINK1 modulator inactive, SW480 rereplic inconclusive and MCF10A rerep inconclusive.
COCCNC(=O)C1CCCN(S(=O)(=O)c2c(C)noc2/C=C/c2cccs2)C1 (stereo unspecified) was read as S2 tox inactive, IL1B secr inh inactive, PINK1 modulator inactive, SW480 rereplic inactive and MCF10A rerep inactive.
`CN(C)C(=O)c1cccc(-c2cccc(-c3nc(C(=O)NCc4ccccc4)cc4c3[C@@H](CCO)N(S(=O)C(C)(C)C)C4)c2)c1` (stereo partly specified) gave ATXN2 expr inh inactive, IL1B secr inh -55.2 and PINK1 modulator inactive.
Screening CCCCCCOc1ccc(OC(=O)c2ccncc2)cc1 returned ATXN2 expr inh inactive, S2 tox inactive, IL1B secr inh inactive, PINK1 modulator inactive, SW480 rereplic inconclusive and MCF10A rerep 23µM.
For Cn1c(=O)[nH]c2cc(-c3noc(-c4ccc(F)cc4)n3)ccc21 the results were ATXN2 expr inh inactive, S2 tox inactive and PINK1 modulator inactive.
`Cc1ccc(NC(=O)Cc2ccc3c(c2)CCCC3)cc1C` gave ATXN2 expr inh inactive, S2 tox inactive, IL1B secr inh inconclusive, PINK1 modulator inactive, SW480 rereplic inactive and MCF10A rerep inactive.
CCOc1ccc2ccc(OCC)c(/C=N/n3cnnc3)c2c1 was read as ATXN2 expr inh inactive, S2 tox inactive, IL1B secr inh -72.9, PINK1 modulator inactive, SW480 rereplic inactive and MCF10A rerep inactive.
`OCCNCCNCc1ccccc1OCc1ccccc1` gave S2 tox inactive, IL1B secr inh inconclusive, PINK1 modulator inactive, SW480 rereplic 21µM and MCF10A rerep inactive.
For CCC1C(=O)NCCN1Cc1ccc2c(c1)CN(Cc1cc(OC)ccc1OC)CCO2 (stereo unspecified) the results were S2 tox inactive and PINK1 modulator inactive.
NC1=NC[C@H](Cc2ccc(O)cc2)N1CCCCC1CCCCC1 was read as ATXN2 expr inh inconclusive, S2 tox inconclusive, IL1B secr inh -58, PINK1 modulator inactive, SW480 rereplic inactive[9.22 µM] and MCF10A rerep inconclusive.
`CP(C)(=O)CCP(=O)(c1ccccc1)c1ccccc1` gave ATXN2 expr inh inactive, S2 tox inactive, IL1B secr inh inactive, PINK1 modulator inactive, SW480 rereplic inactive and MCF10A rerep inactive.
OC[C@@H]1[C@@H](c2ccc(Cl)cc2)C(c2ccccc2)=NN1c1ccccc1 was read as ATXN2 expr inh inconclusive, IL1B secr inh inconclusive, PINK1 modulator inactive, SW480 rereplic 23µM and MCF10A rerep 2.1µM.
`CCOC(=O)N1CCN(c2nnc(-c3ccc(C)cc3)c3ccccc23)CC1` gave ATXN2 expr inh inconclusive, S2 tox inconclusive, IL1B secr inh -67, PINK1 modulator inactive, SW480 rereplic inactive and MCF10A rerep inactive.
CCCCN(C)CC(O)Cn1cc(/C=C/C(=O)c2ccc(C)cc2)c2ccccc21 (stereo unspecified) was read as IL1B secr inh inconclusive, PINK1 modulator inactive, SW480 rereplic inconclusive and MCF10A rerep inconclusive.
`CCOc1ccc(N2C(=O)C3C(c4ccccc4)=NN(c4ccccc4)C3C2=O)cc1` (stereo unspecified) gave ATXN2 expr inh inactive, S2 tox inactive, IL1B secr inh inactive, PINK1 modulator inactive, SW480 rereplic inactive and MCF10A rerep inactive.
CCC(c1nnnn1CCOC)N(Cc1ccc(C)cc1)Cc1cc2cc(OC)ccc2[nH]c1=O (stereo unspecified) was read as ATXN2 expr inh inactive, S2 tox inactive, IL1B secr inh inactive, PINK1 modulator inactive, SW480 rereplic inactive and MCF10A rerep inactive.
`Cc1ccc2cc(CN(CCN(C)C)C(=O)Nc3ccc(Cl)cc3)c(=O)[nH]c2c1` gave ATXN2 expr inh inactive, S2 tox inactive, PINK1 modulator inactive, SW480 rereplic inconclusive and MCF10A rerep inconclusive.
CCOC(=O)c1ccc(N2CCN(c3cc(C)ccc3C)CC2)c(N)c1 was read as ATXN2 expr inh inactive, S2 tox inconclusive, IL1B secr inh inactive, PINK1 modulator inactive, SW480 rereplic inconclusive and MCF10A rerep 18µM.
For O=C(NCCSSCCNC(=O)c1ccccc1)c1ccccc1 the results were ATXN2 expr inh inactive, S2 tox inactive, IL1B secr inh -68, PINK1 modulator inactive, SW480 rereplic inconclusive and MCF10A rerep inconclusive.
Cc1ccc(N2CC(C(=O)Nc3nccs3)CC2=O)cc1Cl (stereo unspecified) was read as ATXN2 expr inh 6.3µM, S2 tox inactive, IL1B secr inh inactive, PINK1 modulator inconclusive, SW480 rereplic inactive and MCF10A rerep inactive.
`CCN(CC)C(=O)Cn1ncc2c([nH]c3ccc(C)cc32)c1=O` gave ATXN2 expr inh inactive, S2 tox inactive and PINK1 modulator inactive.
`Cc1ccc(C)c(C(C)NC(=O)CC#N)c1` (stereo unspecified) gave S2 tox inactive, IL1B secr inh inactive, PINK1 modulator inactive, SW480 rereplic inactive and MCF10A rerep inactive.
For Cc1nc([N+](=O)[O-])c(Sc2nc3ccccc3n2C)n1Cc1ccccc1 the results were ATXN2 expr inh inactive, S2 tox inactive, IL1B secr inh -105, PINK1 modulator inactive, SW480 rereplic inconclusive and MCF10A rerep 15µM.
CC(C)(C)C(=O)NC(=S)NNC(=O)c1sc2ccccc2c1Cl was read as ATXN2 expr inh 18µM, IL1B secr inh inactive, PINK1 modulator inactive, SW480 rereplic inconclusive and MCF10A rerep 12µM.
Screening Cc1c(C(=O)O)oc2c1-c1nn(Cc3ccccc3Cl)cc1CC2 returned PINK1 modulator inactive.
For Cc1cccc(OCC(=O)Nc2ccc3c(c2)nc(CCN2CCCCC2)n3C)c1 the results were S2 tox inconclusive, IL1B secr inh -50, PINK1 modulator inactive, SW480 rereplic inactive and MCF10A rerep inactive.
`Cc1ccc(C)c(Cn2c(=O)n(CCc3ccccc3)c(=O)c3c(C)c(C)sc32)c1` gave ATXN2 expr inh inactive, S2 tox inactive and PINK1 modulator inactive.
CC(C)c1cc(C(=O)N/N=C/c2c[nH]c3ccccc23)n[nH]1 was read as ATXN2 expr inh inactive, S2 tox inactive, IL1B secr inh inactive, PINK1 modulator inactive, SW480 rereplic inactive and MCF10A rerep inconclusive.
Screening Oc1ccc2ccccc2c1/C=N/Nc1ccccc1 returned ATXN2 expr inh inactive, S2 tox inactive, IL1B secr inh inactive, PINK1 modulator inactive, SW480 rereplic inactive and MCF10A rerep inactive.
`Cc1cccc(-c2noc(-c3cccnc3NCc3ccco3)n2)c1` gave ATXN2 expr inh inactive, S2 tox inactive and PINK1 modulator inactive.
CC(C)(C)c1ccc(C(=O)Nc2ccc(NC(=O)c3ccco3)cc2)cc1 was read as ATXN2 expr inh inconclusive, S2 tox inactive, IL1B secr inh inactive, SW480 rereplic inconclusive and MCF10A rerep 13µM.
